Measured values taken from publication PMC7862700, “An all-to-all approach to the identification of sequence-specific readers for epigenetic DNA modifications on cytosine”.

Assays:
Experiment in all cases: DAPPL (digital affinity profiling via proximity ligation, sequencing); 10 mM Tris-HCl pH 7.5, 50 mM NaCl, 1 mM DTT, 4% glycerol, room temperature, 30 min; GST-TFs on glutathione beads, 16-mer random dsDNA library, 0.1% formaldehyde crosslink after washing; high values mean tight binding
Conditions in all cases: protein: recombinant; tags: N-terminal GST; dsDNA, one strand shown
EHF = target: T1, EHF (Homo sapiens, UniProt Q9NZC4 1-300)
T1 sequence: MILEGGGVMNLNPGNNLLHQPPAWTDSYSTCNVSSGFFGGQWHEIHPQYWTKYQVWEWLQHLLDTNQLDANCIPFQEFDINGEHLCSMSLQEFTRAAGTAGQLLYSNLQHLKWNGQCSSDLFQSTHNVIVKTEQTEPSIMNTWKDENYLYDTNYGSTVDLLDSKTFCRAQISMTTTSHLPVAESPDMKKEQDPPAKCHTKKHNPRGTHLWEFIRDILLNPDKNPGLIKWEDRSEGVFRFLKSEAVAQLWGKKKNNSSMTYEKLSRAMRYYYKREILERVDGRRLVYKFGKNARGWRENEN
Method in brief: (§1)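 GST fusions of human transcription factors were expressed in yeast and captured with glutathione beads. Once given DNA barcodes and pooled alongside a tag-only sample, they were incubated for 30 min at room temperature with 200 nmole of a random double-stranded 16-mer DNA library in Tris/NaCl/DTT/glycerol buffer, then washed, crosslinked (0.1% formaldehyde), proximity-ligated, PCR-amplified and sequenced on an Illumina NextSeq500. The binding signal of each hexamer is its read frequency for a factor divided by its frequency for the tag-only sample.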

ETV5 = ETV5 (Homo sapiens, UniProt P41161 1-510)
Sequence of ETV5 (P41161 whole entry): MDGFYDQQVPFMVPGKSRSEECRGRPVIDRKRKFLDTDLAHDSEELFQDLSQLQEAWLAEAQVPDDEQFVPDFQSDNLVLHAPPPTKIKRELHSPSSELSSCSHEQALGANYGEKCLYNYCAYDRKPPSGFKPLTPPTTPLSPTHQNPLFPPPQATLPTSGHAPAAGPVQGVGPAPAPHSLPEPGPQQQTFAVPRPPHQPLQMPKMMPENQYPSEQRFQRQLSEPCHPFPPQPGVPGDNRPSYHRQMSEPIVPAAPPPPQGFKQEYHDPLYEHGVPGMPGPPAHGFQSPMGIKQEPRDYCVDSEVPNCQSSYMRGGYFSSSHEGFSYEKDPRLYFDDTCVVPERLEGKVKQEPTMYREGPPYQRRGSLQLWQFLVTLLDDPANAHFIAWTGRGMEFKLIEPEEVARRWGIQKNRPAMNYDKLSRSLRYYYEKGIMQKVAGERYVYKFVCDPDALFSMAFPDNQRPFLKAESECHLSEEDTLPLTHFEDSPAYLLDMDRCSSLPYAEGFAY
Method in brief: as §1

ELF3 = target: T2, ELF3 (Homo sapiens, UniProt P78545 1-371)
T2 sequence: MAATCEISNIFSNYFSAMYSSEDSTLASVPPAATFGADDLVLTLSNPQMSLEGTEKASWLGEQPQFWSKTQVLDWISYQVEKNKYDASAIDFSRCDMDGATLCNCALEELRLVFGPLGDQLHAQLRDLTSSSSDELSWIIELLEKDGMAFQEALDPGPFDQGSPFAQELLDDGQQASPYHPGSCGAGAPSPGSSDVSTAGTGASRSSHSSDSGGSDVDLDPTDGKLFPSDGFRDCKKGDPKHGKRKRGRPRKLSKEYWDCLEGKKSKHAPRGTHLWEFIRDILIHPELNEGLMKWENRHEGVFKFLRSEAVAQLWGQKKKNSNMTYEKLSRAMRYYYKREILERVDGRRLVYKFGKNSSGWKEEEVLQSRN
Method in brief: as §1

ERF = target: T3, ERF (Homo sapiens, UniProt P50548 1-548)
T3 sequence: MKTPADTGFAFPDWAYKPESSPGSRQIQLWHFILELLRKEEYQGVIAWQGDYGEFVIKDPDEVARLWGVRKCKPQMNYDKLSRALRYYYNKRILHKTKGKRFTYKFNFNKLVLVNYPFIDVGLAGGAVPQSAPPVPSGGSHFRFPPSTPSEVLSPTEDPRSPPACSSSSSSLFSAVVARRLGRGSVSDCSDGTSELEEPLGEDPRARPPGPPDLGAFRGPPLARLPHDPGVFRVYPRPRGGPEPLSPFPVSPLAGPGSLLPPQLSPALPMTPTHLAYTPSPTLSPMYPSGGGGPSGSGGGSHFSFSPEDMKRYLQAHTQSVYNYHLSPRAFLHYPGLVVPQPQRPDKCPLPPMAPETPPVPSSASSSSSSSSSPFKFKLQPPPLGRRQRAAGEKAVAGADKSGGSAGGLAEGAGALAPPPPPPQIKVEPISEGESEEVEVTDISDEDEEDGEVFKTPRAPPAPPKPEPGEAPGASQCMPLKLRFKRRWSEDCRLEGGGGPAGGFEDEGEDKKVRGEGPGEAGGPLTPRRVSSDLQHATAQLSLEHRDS
Method in brief: as §1

ETS2 = target: T4, ETS2 (Homo sapiens, UniProt P15036 1-469)
T4 sequence: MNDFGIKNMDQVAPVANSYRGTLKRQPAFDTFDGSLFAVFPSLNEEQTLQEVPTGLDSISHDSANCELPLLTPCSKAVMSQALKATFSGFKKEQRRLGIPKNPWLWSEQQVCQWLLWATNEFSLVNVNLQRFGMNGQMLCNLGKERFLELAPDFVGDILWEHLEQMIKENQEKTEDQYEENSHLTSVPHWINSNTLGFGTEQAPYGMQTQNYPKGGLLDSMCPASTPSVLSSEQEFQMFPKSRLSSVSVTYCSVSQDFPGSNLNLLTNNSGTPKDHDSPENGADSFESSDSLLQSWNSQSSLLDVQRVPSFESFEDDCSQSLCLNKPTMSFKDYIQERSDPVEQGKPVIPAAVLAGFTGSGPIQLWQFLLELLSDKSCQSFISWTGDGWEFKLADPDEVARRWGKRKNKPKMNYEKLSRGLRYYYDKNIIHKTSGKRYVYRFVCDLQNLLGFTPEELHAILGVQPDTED
Method in brief: as §1

ETV7 = target: T5, ETV7 (Homo sapiens, UniProt Q9Y603 1-341)
T5 sequence: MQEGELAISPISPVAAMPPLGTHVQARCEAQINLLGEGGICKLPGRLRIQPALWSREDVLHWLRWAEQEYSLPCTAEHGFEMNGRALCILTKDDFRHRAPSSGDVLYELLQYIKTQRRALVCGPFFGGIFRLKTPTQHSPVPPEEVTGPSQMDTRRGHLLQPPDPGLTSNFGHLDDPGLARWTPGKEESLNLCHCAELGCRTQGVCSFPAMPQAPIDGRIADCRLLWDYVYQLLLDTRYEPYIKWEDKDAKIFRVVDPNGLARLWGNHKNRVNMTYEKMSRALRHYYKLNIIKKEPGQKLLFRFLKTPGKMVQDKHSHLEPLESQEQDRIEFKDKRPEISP
Method in brief: as §1

What does the source list for CGAACG?
binding signal (EHF): 1 fold enrichment (6-mer frequency, TF over GST control); binding signal (ETV5): 1.03 fold enrichment (6-mer frequency, TF over GST control); binding signal (ELF3): 1.05 fold enrichment (6-mer frequency, TF over GST control); binding signal (ERF): 1.11 fold enrichment (6-mer frequency, TF over GST control); binding signal (ETS2): 1.03 fold enrichment (6-mer frequency, TF over GST control); binding signal (ETV7): 1.02 fold enrichment (6-mer frequency, TF over GST control)
